# The supplement of paper PMC10338343
# ± gives the standard deviation.
# Key:
# [1] = system: MILI (PIWIL2) piRISC loaded with L1MC piRNA (26 nt); experiment: pre-steady-state target cleavage rate (min^-1); guide: L1MC piRNA 5'p-UAACUAAAUACUAUGCAAGCUGUAGG; higher = faster piRNA-guided slicing of the target;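 also: 1 nM active piRISC with 0.1 nM target library at 33 °C single turnover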
# Method in brief: (§1)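 At 33 °C in HEPES–potassium acetate buffer, a transcribed, DNA-blocked target RNA library […] was exposed for 0–8 or 0–960 min to 1 nM active affinity-purified piRISC carrying a single synthetic guide, with or without 500 nM GTSF1 partner protein. Uncleaved targets were sequenced and normalised to depth and to weakly complementary targets. With three trials pooled and k3 capped at 0.0001 min^-1, a burst-and-steady-state fit produced the pre-steady-state cleavage rate.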
# [2] = system: EfPiwi piRISC loaded with L1MC piRNA (26 nt); experiment: pre-steady-state target cleavage rate (min^-1); auxiliary factor: 500 nM Ephydatia muelleri Gtsf1; guide: L1MC piRNA 5'p-UAACUAAAUACUAUGCAAGCUGUAGG; MIWI and MILI are mouse PIWI proteins and EfPiwi is from a freshwater sponge; tags in brackets are library labels; higher = faster piRNA-guided slicing of the target
# Method in brief: as §1
# [3] = auxiliary factor: 500 nM mouse GTSF1
# [4] = auxiliary factor: none (no GTSF1)
Sequence,"pre-steady-state target cleavage rate [1, 3]","pre-steady-state target cleavage rate [1, 4]",pre-steady-state target cleavage rate [2]
UCCUGGAACAGCUAGGAUAGUAUUUAGUUA,0.26 ± 0.016,0.00746 ± 0.002,–
UCCUGCACAGCUUGCAUAGUAUUUAGUUA,0.317 ± 0.018,0.00995 ± 0.0028,0.0745 ± 0.016
UCCUGGAUGUGCUUGCAUAGUAUCUUAGUUA,0.135 ± 0.019,0.0069 ± 0.0028,–
UCCUGGAUGUCGAUGCAUAGUAUUUAGUCA,0.111 ± 0.02,0.00347 ± 0.0027,–
UCCUGGAUGUCCUUGCAGAGUAUUUAGUUA,0.0231 ± 0.011,0.00501 ± 0.0024,–
UCCUGGAUGAGGUUGCAUAGUAUUUAGUAA,0.0985 ± 0.018,0.004 ± 0.0027,–
UCCUGGAUCAGCGUUGCAUAGUAUUUAGUUA,0.212 ± 0.016,0.00789 ± 0.0028,–
UCCUGGAUGUCCUUGAUAGUAUUUAGUUA,0.00551 ± 0.0039,0.00337 ± 0.0019,–
UCCUGGAUCAGCUUGGUUAGUAUUUAGUUA,0.209 ± 0.016,0.0137 ± 0.0033,–
UCCUGGAACAGCAUGCAUUGUAUUUAGUUA,0.204 ± 0.016,0.00901 ± 0.0024,0.00504 ± 0.002
UCCUCCUAGAGCUUGGAUAGUAUUUAGUUA,0.217 ± 0.013,0.00594 ± 0.0019,–
UCCUGGAUGAGCUUGCAUAGUUAUUUAGUUA,0.0115 ± 0.0045,0.00489 ± 0.0022,–
UCCUCCUACAGCUUAGCAUAGUAUUUAGUUA,0.314 ± 0.017,0.0112 ± 0.0024,0.0919 ± 0.025
UCCUGGAUCACGUUGCAUAGUAUUUAGUAA,0.18 ± 0.024,0.00365 ± 0.0029,–
UCCUGGAUGUCGUUGCAUUGUAUUUAGUUA,0.0197 ± 0.0048,0.00572 ± 0.0024,–
UCCUGGAUGUCGAUGCAUAGUAGUUAGUUA,0.0193 ± 0.005,0.00415 ± 0.0021,–
UCCUGGAUCUGCUAGCAUAGUAUUUAGUUA,0.168 ± 0.014,0.00596 ± 0.0019,–
UCCUGGAUGUGCUUGGAUAGUAUUAAGUUA,0.0647 ± 0.018,0.00591 ± 0.0023,–

Sequence,"pre-steady-state target cleavage rate [1, 3]","pre-steady-state target cleavage rate [1, 4]",pre-steady-state target cleavage rate [2]
UCCUCCAACAGCUUGCUUAGUAUUUAGUUA,0.262 ± 0.017,0.0066 ± 0.0021,0.0148 ± 0.0053
UCCUGGAUGUCCUUGCAUAGUAUCUAGUUA,0.12 ± 0.024,0.00287 ± 0.0025,0.00775 ± 0.0043
UCCUGGUACUGCUUGCAUAGUAAUUAGUUA,0.169 ± 0.031,0.00575 ± 0.0025,0.114 ± 0.043
UCCUGCUACAGCUUGCAUAGUAUUUUGUUA,0.168 ± 0.025,0.00464 ± 0.0019,0.00916 ± 0.0029
UCCUGCUACAGCUUGUCAUAGUAUUUAGUUA,0.211 ± 0.021,0.00341 ± 0.0028,0.0131 ± 0.0037
UCCUCGUACAGCUUGCAUAGUAUUUAGUAA,0.24 ± 0.014,0.00621 ± 0.0022,0.00794 ± 0.0029
UCCUGCUACUCCUUGCAUAGUAUUUAGUAA,0.188 ± 0.023,0.00412 ± 0.002,0.00443 ± 0.003
UCCUGGAUCAGCUUGCAAAGUAUUAAGUUA,0.119 ± 0.011,0.00698 ± 0.0025,0.00373 ± 0.0026
UCCUCCUACAGCUUGCAUUGUAUAUAGUUA,0.177 ± 0.018,0.00393 ± 0.0025,0.00608 ± 0.0036
UCCUGGAUGUGCUUGCAUAGUAUUUAGUUG [g2:g20:cont:t1G],0.179 ± 0.022,0.00877 ± 0.0027,0.00803 ± 0.0029
UCCUGCUACAGCUUCCAAAGUAUUUAGUUA,0.112 ± 0.015,0.00347 ± 0.0025,0.00321 ± 0.0019
UCCUGCUACAGGAUGCAUAGUAUUUAGUUA,0.271 ± 0.0083,0.00941 ± 0.0024,0.0191 ± 0.0043
UCCUCCUUCAGGUUGCAUAGUAUUUAGUUA,0.239 ± 0.013,0.0102 ± 0.002,0.0528 ± 0.012
UCCUGGAUCAGCUUGCAUAGUAUUUAGUUU [g2:g22:cont:t1U],0.357 ± 0.019,0.0189 ± 0.0043,0.121 ± 0.025
UCCUGGAUCAGCUUGCAUAGUAUUUAGUA,0.263 ± 0.019,0.00426 ± 0.0027,0.00808 ± 0.0034
UCCUGGAUGAGCUUAGCAUAGUAUUUAGUUA,0.217 ± 0.016,0.0041 ± 0.0027,0.0344 ± 0.0086
UCCUGGAUGUGGUUGCAUAGUAUAUAGUUA,0.158 ± 0.023,0.00921 ± 0.0037,0.00747 ± 0.0056
UCCUGGAUCAGCUUGCAUCGUAUUUAGUUA,0.0942 ± 0.012,0.00789 ± 0.0027,0.00918 ± 0.0028
